TDP1 inh: qHTS Assay for Inhibitors of Tyrosyl-DNA Phosphodiesterase (TDP1) | Tyrosyl-DNA phosphodiesterase 1 (Homo sapiens), Q9NUW8 | recombinant TDP1, AlphaScreen DNA substrate cleavage | Potency, µM (top dose mostly 130 µM), without a hit: top-dose activity change, negative = inhibition, hits mostly inhibitors | hit rate 0.28% among 350,000 | AID 485290, 2010; further: nearly all actives have a fitted effect of over 40% in size
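Compounds were preincubated with Tdp1 (1 nM final) for 15 min at room temperature before substrate (15 nM final) started a 5 min reaction; beads (10 ug/ml final) were then added for 10 min before AlphaScreen detection.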
KAT2A inh: qHTS Assay for Inhibitors of GCN5L2. Histone acetyltransferase KAT2A (Homo sapiens), Q92830. GCN5L2 HAT assay, ThioGlo1 CoA-SH fluorescence. Potency, µM (titrated, usually from 58.9 µM), inactives show at the top dose activity change, negative = inhibition, most hits filed as inhibitors. hit rate 0.21% among 390,000. AID 504327, 2011
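Free CoA generated was detected with ThioGlo1 (50uM) fluorescence at Ex340nm/Em540nm, read immediately and after 20 min at room temperature. Enzyme, 20 nM in HEPES pH 7.5 buffer, saw compounds 15 min before adding 75uM H3(1-25) peptide and 70uM acetyl-CoA.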
DT40 TDP1 no CPT: qHTS for Inhibitors of human tyrosyl-DNA phosphodiesterase 1 (TDP1): qHTS in cells in absence of CPT; DT40 Tdp1-/- hTDP1 cells, no CPT, ATP luminescence, 48 h; Potency, µM (top dose mostly 46.2 µM), without a hit: at the highest dose activity change, negative = growth inhibition, hits mostly inhibitors; hit rate 15% among 420,000; AID 686978, 2013; further: nearly all actives have a fitted effect of over 55% in size
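Stably hTDP1-transfected Tdp1-null chicken DT40 cells were treated with library compounds minus camptothecin and grown for at least 48 hr at 37 °C, after which cellular ATP was quantified by luminescence.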
VDR inhibitor: Inhibitors of the vitamin D receptor (VDR): qHTS; Vitamin D3 receptor (Homo sapiens), P11473; VDR-SRC2-3 peptide fluorescence polarization, 2 h; Potency, µM, inactives show max response, negative = inhibition, most hits filed as inhibitors; hit rate 0.93% among 400,000; AID 504847, 2011
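Signal is fluorescence polarization, reporting how far test compounds block the interaction of VDR with the SRC2-3 coregulator peptide after a 2 h room-temperature incubation.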
DT40 TDP1 CPT: qHTS for Inhibitors of human tyrosyl-DNA phosphodiesterase 1 (TDP1): qHTS in cells in presence of CPT; chicken DT40 Tdp1-/-;hTDP1 cells + 20 nM CPT, ATP luminescence, 48 h; Potency, µM (series often up to 46.2 µM), without a hit: at the highest dose activity change, negative = growth inhibition, hits mostly inhibitors; hit rate 12% among 420,000; AID 686979, 2013; further: nearly all actives have a fitted effect of over 55% in size
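Cell growth measured by CellTiter-Glo luminescence after a minimum 48 h, 37 C compound exposure with 20 nM CPT in Tdp1-knockout DT40 cells stably expressing hTDP1, seeded 400/well; qHTS titration format.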
PLK1 PBD inh: qHTS for Inhibitors of PLK1-PDB (polo-like kinase 1 - polo-box domain): Primary Screen; Plk1 PBD binding of FITC phosphopeptide, fluorescence polarization; hit rate 2.8% among 360,000; Potency, µM, for inactives: max response, negative = inhibition, actives largely listed as inhibitors; further: series mostly up to about 57 µM; nearly all actives have a fitted effect of over 65% in size
Target sequence (P53350 whole entry, looked up, the tested form may be a part): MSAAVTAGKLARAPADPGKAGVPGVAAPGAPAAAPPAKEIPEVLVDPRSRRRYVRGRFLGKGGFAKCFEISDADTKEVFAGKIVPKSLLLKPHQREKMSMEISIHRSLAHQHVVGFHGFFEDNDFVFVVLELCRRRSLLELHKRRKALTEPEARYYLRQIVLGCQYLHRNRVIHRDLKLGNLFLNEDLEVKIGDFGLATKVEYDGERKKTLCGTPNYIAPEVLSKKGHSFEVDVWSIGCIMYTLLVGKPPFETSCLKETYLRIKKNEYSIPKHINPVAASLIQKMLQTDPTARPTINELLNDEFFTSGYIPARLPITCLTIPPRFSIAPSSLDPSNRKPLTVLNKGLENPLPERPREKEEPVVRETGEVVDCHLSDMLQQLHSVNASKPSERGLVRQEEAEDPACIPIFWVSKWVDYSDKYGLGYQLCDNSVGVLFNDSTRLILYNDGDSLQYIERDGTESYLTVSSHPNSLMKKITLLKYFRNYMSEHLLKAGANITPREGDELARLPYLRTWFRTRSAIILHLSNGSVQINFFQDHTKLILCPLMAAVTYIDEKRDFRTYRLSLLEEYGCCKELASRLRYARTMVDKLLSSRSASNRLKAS
* = called active by the depositor; ? = inconclusive; · = not tested or not shown; [ ] = dose if it differs, or a comment. Shown are actives, neighbours in structure and some others; about 18% of the full set was active somewhere. The call rests on the fitted dose curve; in most records, active means well fitted curve in the direction sought with a large enough effect; inconclusive means small, poorly fitted or top-dose-only effect, or another doubt; inactive means no such curve, though single readings can be large; an effect the other way counts as inactive or inconclusive. On the % scale 0 is the no-effect control and ±100 the full control effect; potency means the concentration at half of the fitted maximal effect.

SMILES	TDP1 inh	KAT2A inh	DT40 TDP1 no CPT	VDR inhibitor	DT40 TDP1 CPT	PLK1 PBD inh
CN(CC(=O)Nc1cc(S(=O)(=O)N2CCCC2)ccc1Cl)Cc1cccs1	5.6%	-8.9%	16.4µM*	0.1%	?	-11.7%
COc1ccc(C(=O)Oc2c(Sc3ccc(Cl)cc3)c(C)nn2C(C)(C)C)cc1OC	2.9%	-9.3%	?	-3.3%	23.1µM*	·
CN(C)C(=O)c1cccc(-c2ccc3nncn3c2)c1	·	·	-4.0%	·	-1.7%	2.7%
Cc1ccc(S(=O)(=O)N2CCOCC2)cc1C(=O)Nc1ccc(N2CCCCCC2)cc1	12.1%	-17.1%	4.61µM*	-6.3%	4.61µM*	-7.7%
C=CC[C@@H](CC(=O)NCCO)C(=O)N[C@@H](COC(=O)[C@@H](CC=C)Cc1ccc(F)cc1)Cc1ccccc1	1.7%	-2.3%	?	-25.9%	18.4µM*	-10.3%
COc1cc(CNc2ccc3c(c2)OCCO3)ccc1OCC(N)=O	5.6%	10.0%	-29.7%	-5.5%	1.0%	3.9%
COc1ccc(Cc2c(-c3ccc(C)cc3)nc3ccc(Cl)cn23)c(C)c1	·	·	23.1µM*	·	23.1µM*	-2.2%
Cc1cc(C)cc(-n2ccnc(NCCc3ccccc3)c2=O)c1	0.0%	-21.7%	?	8.3%	?	·
CN(C(=O)c1cccc(NC(=O)Cc2ccc(NC(=O)C3CCCN(S(=O)(=O)c4cccc([N+](=O)[O-])c4)C3)cc2)c1)C1CCCCC1 (stereo not given)	·	·	?	-6.3%	-28.5%	-4.2%
Cc1ccc(/C=C/C(=O)Nn2cnnc2)cc1	3.8%	-2.9%	14.6µM*	-0.4%	?	-4.3%
CCN(CC(=O)NCC1CCCO1)S(=O)(=O)c1ccc2ccccc2c1 (stereo not given)	·	-0.7%	-1.4%	14.4%	20.1%	0.0%
O=C(O)C1CC(=O)N(c2ccc3c(c2)OCCO3)C1 (stereo not given)	2.8%	1.9%	13µM*	-22.0%	13µM*	2.99µM*
O=C(NCc1nc2ccccc2[nH]1)C1=C[C@H](c2ccc3c(c2)OCO3)C[C@H](OCCCCO)O1	5.1%	-6.1%	?	19.3%	?	-10.6%
CCNc1nc(NCC)nc(-n2cc(C(=O)c3cc(Cl)ccc3O)cn2)n1	0.7%	·	10µM*	3.3%	?	·
Cc1cccc(C)c1NC(=O)c1nc(S(=O)(=O)Cc2ccccc2)ncc1Cl	3.7%	-1.6%	2.91µM*	?	2.59µM*	?
CC(C)c1ccc(C2N3CC4([N+](=O)[O-])CN2CC([N+](=O)[O-])(C3)C4(C)C)cc1 (stereo not given)	-2.3%	1.3%	?	-3.6%	8.2µM*	-4.7%
COc1ccc(S(=O)(=O)NNC(=O)Cc2csc(C)n2)cc1[N+](=O)[O-]	-6.1%[0.505 µM]	-5.8%	-23.4%	2.9%	?	-10.4%
COc1cc(NC(=O)C2(C)CCCN(C(C)C)C2)cc(OC)c1OC (stereo not given)	·	·	-18.7%	·	1.3%	-2.2%
COc1ccc(C)cc1S(=O)(=O)N1CCC2(CC1)OCCN2S(=O)(=O)c1cccs1	1.4%	-2.1%	?	1.3%	?	-1.7%
CCc1ccc(OCC(=O)c2c(O)c3ccccc3oc2=O)cc1	-4.9%	-8.9%	23.1µM*	-16.5%	?	-27.1%
O=C(Nc1ccc(NC(=O)C2CCCCC2)nc1)c1cccc(F)c1	8.2%	-6.0%	?	-12.1%	?	-5.3%
CCOc1ccc(OCc2ccc(C(=O)NC(C)(C)C)o2)cc1	5.5%	-12.1%	?	-6.1%	7.31µM*	-15.8%
COc1ccc(S(=O)(=O)N2CCOC2CNC(=O)C(=O)NCCc2c[nH]c3ccccc23)cc1C (stereo not given)	5.3%	-5.8%	23.1µM*	-4.5%	23.1µM*	-4.2%
O=C(NCC1CCCO1)c1cc(Br)c(Br)s1 (stereo not given)	1.6%	-3.9%	6.1%	12.5%	-8.2%	-10.9%
COc1ccc(C(=O)Nc2cc([N+](=O)[O-])ccc2N2CCCC2)cc1	5.5%	-5.1%	-12.9%	-5.4%	6.8%	3.3%
SMILES	TDP1 inh	KAT2A inh	DT40 TDP1 no CPT	VDR inhibitor	DT40 TDP1 CPT	PLK1 PBD inh
Cc1ccc(N2CC(C(=O)Nc3c(C)n(C)n(-c4ccccc4)c3=O)CC2=O)cc1 (stereo not given)	-1.2%	0.0%	2.2%	12.9%	-9.1%	-0.6%
COc1ccc(/C=C/C(=O)OCC(=O)NCCC2=CCCCC2)cc1OC	1.3%	-6.2%	16.4µM*	16.3%	?	-0.9%
CCOC(=O)c1nnn(-c2ccccc2)c1C	0.0%	-0.2%	-11.3%	4.7%	-4.3%	-8.5%
COCC1CCCCC1OS(N)(=O)=O (stereo not given)	·	-4.8%	7.9%	-10.1%	7.3%	-3.0%
Cn1c(=O)c2c(nc(NCCOc3ccc(C(C)(C)C)cc3)n2C)n(C)c1=O	2.5%	-2.8%	1.84µM*	-19.8%	1.46µM*	-1.3%
CC1(C)CC(=O)C=C(c2ccc(-c3ccccc3)cc2)C1=O	·	·	25.9µM*	·	?	-15.5%
COC(=O)N1CCC[C@@]2(CCN(C(=O)Nc3ccccc3)C2)C1	·	-9.8%	-3.7%	0.2%	10.2%	·

Assay outcomes (PubChem)
